# Data taken from PubChem BioAssay.
# Active and inactive are the calls of the source.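 Rule for the calls, unless noted: active = normalized viability below 100% at a tested concentration; inactive = the rest.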
# Assays:
# [1] = viability loss with induced miR-34 in A549 – imaging, A549 dox-inducible miR-34, nuclei and caspase counts, primary screen (AID 1347080;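 active = compounds whose cell count with miR-34 switched on is under 0.7 times the count with it off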); settings: A549 miR-34 inducible, Hoechst nuclei count, 48 h
# [2] = MELAS cybrid and Rieske KO viability enhancers – cell-based, MELAS cybrids, Rieske KO mouse fibroblasts, CellTiter-Glo, primary screen (AID 1508586;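 active = mean z-score across replicates of 1.96 or higher in either the MELAS or the Rieske mutant cell line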;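 note: z relative to plate mean and SD of compound and empty wells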); settings: low glucose
# [3] = drug combination growth inhibition, ovarian cancer – cell-based, oncology-focused library, rucaparib conditional, profiling panel (AID 1508598); settings: patient-derived ovarian cancer cells, CellTiter-Glo viability, 144 h, stronger effect = lower value
# [4] = stronger effect = lower value, cell number ratio, induced over uninduced
# [5] = measured here: relative caspase fold change +Dox/-Dox
# [6] = measured here: total cells with miR-34 induction, stronger effect = lower value
# [7] = measured here: total cells without miR-34 induction
# [8] = MELAS cybrid survival, CellTiter-Glo 48 h, stronger effect = higher value
# [9] = Rieske KO mouse fibroblast survival, CellTiter-Glo 72 h
# [10] = at 0.000305 µM, OCI-C5x cells, with rucaparib 10 µM, 100% = cells with rucaparib alone
# [11] = at 0.000305 µM, OCI-C5x cells, without rucaparib
# [12] = at 0.000305 µM, OCI-P5x cells, with rucaparib 20 µM, 100% = cells with rucaparib alone
# [13] = at 0.000305 µM, OCI-P5x cells, without rucaparib
# [14] = at 0.00122 µM, OCI-C5x cells, with rucaparib 10 µM, 100% = cells with rucaparib alone
# [15] = at 0.00122 µM, OCI-C5x cells, without rucaparib
# [16] = at 0.00122 µM, OCI-P5x cells, with rucaparib 20 µM, 100% = cells with rucaparib alone
# [17] = at 0.00122 µM, OCI-P5x cells, without rucaparib
# [18] = at 0.00488 µM, OCI-C5x cells, with rucaparib 10 µM, 100% = cells with rucaparib alone
# [19] = at 0.00488 µM, OCI-C5x cells, without rucaparib
# [20] = at 0.00488 µM, OCI-P5x cells, with rucaparib 20 µM, 100% = cells with rucaparib alone
# [21] = at 0.00488 µM, OCI-P5x cells, without rucaparib
# [22] = at 0.0195 µM, OCI-C5x cells, with rucaparib 10 µM, 100% = cells with rucaparib alone
# [23] = at 0.0195 µM, OCI-C5x cells, without rucaparib
# [24] = at 0.0195 µM, OCI-P5x cells, with rucaparib 20 µM, 100% = cells with rucaparib alone
# [25] = at 0.0195 µM, OCI-P5x cells, without rucaparib
# [26] = at 0.0781 µM, OCI-C5x cells, with rucaparib 10 µM, 100% = cells with rucaparib alone
# [27] = at 0.0781 µM, OCI-C5x cells, without rucaparib
# [28] = at 0.0781 µM, OCI-P5x cells, with rucaparib 20 µM, 100% = cells with rucaparib alone
# [29] = at 0.0781 µM, OCI-P5x cells, without rucaparib
# [30] = at 0.313 µM, OCI-C5x cells, with rucaparib 10 µM, 100% = cells with rucaparib alone
# [31] = at 0.313 µM, OCI-C5x cells, without rucaparib
# [32] = at 0.313 µM, OCI-P5x cells, with rucaparib 20 µM, 100% = cells with rucaparib alone
# [33] = at 0.313 µM, OCI-P5x cells, without rucaparib
# [34] = at 1.25 µM, OCI-C5x cells, with rucaparib 10 µM, 100% = cells with rucaparib alone
# [35] = at 1.25 µM, OCI-C5x cells, without rucaparib
# [36] = at 1.25 µM, OCI-P5x cells, with rucaparib 20 µM, 100% = cells with rucaparib alone
# [37] = at 1.25 µM, OCI-P5x cells, without rucaparib
# [38] = at 5 µM, OCI-C5x cells, with rucaparib 10 µM, 100% = cells with rucaparib alone
# [39] = at 5 µM, OCI-C5x cells, without rucaparib
# [40] = at 5 µM, OCI-P5x cells, with rucaparib 20 µM, 100% = cells with rucaparib alone
# [41] = at 5 µM, OCI-P5x cells, without rucaparib
structure (smiles),measurement,setting,value
CC1C(=O)O[C@H]2C(O)C34C5CC(C(C)(C)C)C36C(O)C(=O)O[C@H]6O[C@]4(C(=O)O5)[C@@]12O (stereo partly drawn),fold change,[1]; [4],0.925 (inactive)
same,fold change,[1]; [5],1.45
same,cell count,[1]; [6],7630
same,cell count,[1]; [7],8250
same,z-score,[2]; [8],-0.353 (inactive)
same,z-score,[2]; [9],-0.351
CN(CC(=O)N(Cc1ccc(C2CCCCC2)cc1)c1ccc(C(=O)O)cc1)S(=O)(=O)c1c(F)c(F)c(F)c(F)c1F,fold change,[1]; [4],0.95 (inactive)
same,fold change,[1]; [5],0.314
same,cell count,[1]; [6],3920
same,cell count,[1]; [7],4130
same,z-score,[2]; [8],1.94 (inactive)
same,z-score,[2]; [9],0.483
same,viability,[3]; [10],114% (inactive)
same,viability,[3]; [11],111% (inactive)
same,viability,[3]; [12],97.3% (active)
same,viability,[3]; [13],102% (inactive)
same,viability,[3]; [14],115% (inactive)
same,viability,[3]; [15],111% (inactive)
same,viability,[3]; [16],96% (active)
same,viability,[3]; [17],102% (inactive)
same,viability,[3]; [18],119% (inactive)
same,viability,[3]; [19],111% (inactive)
same,viability,[3]; [20],92.6% (active)
same,viability,[3]; [21],97.4% (active)
same,viability,[3]; [22],118% (inactive)
same,viability,[3]; [23],112% (inactive)
same,viability,[3]; [24],97.6% (active)
same,viability,[3]; [25],95.6% (active)
same,viability,[3]; [26],126% (inactive)
same,viability,[3]; [27],116% (inactive)
same,viability,[3]; [28],93.1% (active)
same,viability,[3]; [29],94.2% (active)
same,viability,[3]; [30],115% (inactive)
same,viability,[3]; [31],111% (inactive)
same,viability,[3]; [32],94.9% (active)
same,viability,[3]; [33],95.1% (active)
same,viability,[3]; [34],114% (inactive)
same,viability,[3]; [35],107% (inactive)
same,viability,[3]; [36],8.63% (active)
same,viability,[3]; [37],75.3% (active)
same,viability,[3]; [38],3.43% (active)
same,viability,[3]; [39],2.98% (active)
same,viability,[3]; [40],0.394% (active)
same,viability,[3]; [41],0.691% (active)
CCOC(=O)c1[nH]c2cc(Cl)ccc2c1C(C(=O)NC(C)(C)C)N(C=O)Cc1ccc(Cl)cc1 (stereo not drawn),fold change,[1]; [4],0.989 (inactive)
same,fold change,[1]; [5],0.584
same,cell count,[1]; [6],2750
same,cell count,[1]; [7],2780
same,z-score,[2]; [8],-0.405 (inactive)
same,z-score,[2]; [9],-1.07
same,viability,[3]; [10],118% (inactive)
same,viability,[3]; [11],105% (inactive)
same,viability,[3]; [12],75.1% (active)
same,viability,[3]; [13],82% (active)
same,viability,[3]; [14],112% (inactive)
same,viability,[3]; [15],113% (inactive)
same,viability,[3]; [16],66.5% (active)
same,viability,[3]; [17],73% (active)
same,viability,[3]; [18],113% (inactive)
same,viability,[3]; [19],104% (inactive)
same,viability,[3]; [20],67.1% (active)
same,viability,[3]; [21],64.8% (active)
same,viability,[3]; [22],110% (inactive)
same,viability,[3]; [23],116% (inactive)
same,viability,[3]; [24],69.4% (active)
same,viability,[3]; [25],63.9% (active)
same,viability,[3]; [26],114% (inactive)
same,viability,[3]; [27],102% (inactive)
same,viability,[3]; [28],96.7% (active)
same,viability,[3]; [29],103% (inactive)
same,viability,[3]; [30],108% (inactive)
same,viability,[3]; [31],106% (inactive)
same,viability,[3]; [32],99.6% (active)
same,viability,[3]; [33],99.6% (active)
same,viability,[3]; [34],111% (inactive)
same,viability,[3]; [35],105% (inactive)
same,viability,[3]; [36],103% (inactive)
same,viability,[3]; [37],102% (inactive)
same,viability,[3]; [38],116% (inactive)
same,viability,[3]; [39],120% (inactive)
same,viability,[3]; [40],62% (active)
same,viability,[3]; [41],101% (inactive)
Cc1cc([N+](=O)[O-])ccc1NS(=O)(=O)c1cc(Cl)ccc1Cl,fold change,[1]; [4],0.984 (inactive)
same,fold change,[1]; [5],0.518
same,cell count,[1]; [6],3670
same,cell count,[1]; [7],3730
same,z-score,[2]; [8],-0.622 (inactive)
same,z-score,[2]; [9],-3.52
same,viability,[3]; [10],116% (inactive)
same,viability,[3]; [11],110% (inactive)
same,viability,[3]; [12],74.5% (active)
same,viability,[3]; [13],83.8% (active)
same,viability,[3]; [14],122% (inactive)
same,viability,[3]; [15],118% (inactive)
same,viability,[3]; [16],65.9% (active)
same,viability,[3]; [17],73.5% (active)
same,viability,[3]; [18],120% (inactive)
same,viability,[3]; [19],111% (inactive)
same,viability,[3]; [20],62.7% (active)
same,viability,[3]; [21],74.6% (active)
same,viability,[3]; [22],118% (inactive)
same,viability,[3]; [23],110% (inactive)
same,viability,[3]; [24],65.1% (active)
same,viability,[3]; [25],76.4% (active)
same,viability,[3]; [26],122% (inactive)
same,viability,[3]; [27],121% (inactive)
same,viability,[3]; [28],99.2% (active)
same,viability,[3]; [29],101% (inactive)
same,viability,[3]; [30],109% (inactive)
same,viability,[3]; [31],115% (inactive)
same,viability,[3]; [32],101% (inactive)
same,viability,[3]; [33],99.3% (active)
same,viability,[3]; [34],102% (inactive)
same,viability,[3]; [35],123% (inactive)
same,viability,[3]; [36],96.3% (active)
same,viability,[3]; [37],89.4% (active)
same,viability,[3]; [38],99.8% (active)
same,viability,[3]; [39],87% (active)
same,viability,[3]; [40],91.1% (active)
same,viability,[3]; [41],70.2% (active)
O=C(C=Cc1cccc(S(=O)(=O)Nc2ccccc2)c1)NO,fold change,[1]; [4],0.967 (inactive)
same,fold change,[1]; [5],0.71
same,cell count,[1]; [6],1120
same,cell count,[1]; [7],1160
same,z-score,[2]; [8],0.973 (inactive)
same,z-score,[2]; [9],1.18
Cc1[nH]c2ccccc2c1CCNC(=O)c1cccs1,fold change,[1]; [4],0.913 (inactive)
same,fold change,[1]; [5],0.438
same,cell count,[1]; [6],7830
same,cell count,[1]; [7],8570
same,z-score,[2]; [8],-0.422 (inactive)
same,z-score,[2]; [9],0.75
CC(=O)OC1C[C@@H]2CC[C@@H]3[C@@H](CC[C@]4(C)C(OC(C)=O)C([N+]5(C)CCCCC5)C[C@@H]34)[C@@]2(C)CC1N1CCCCC1 (stereo partly drawn),fold change,[1]; [4],0.894 (inactive)
same,fold change,[1]; [5],1.12
same,cell count,[1]; [6],8090
same,cell count,[1]; [7],9050
same,z-score,[2]; [8],-0.47 (inactive)
same,z-score,[2]; [9],-0.53
CC(=O)O[C@@]1(C(C)=O)CC[C@H]2[C@@H]3C=C(C)C4=CC(=O)CC[C@]4(C)[C@@H]3CC[C@@]21C,fold change,[1]; [4],0.871 (inactive)
same,fold change,[1]; [5],0.828
same,cell count,[1]; [6],6160
same,cell count,[1]; [7],7070
same,z-score,[2]; [8],-0.515 (inactive)
same,z-score,[2]; [9],0.339
same,viability,[3]; [10],94.9% (active)
same,viability,[3]; [11],104% (inactive)
same,viability,[3]; [12],96.4% (active)
same,viability,[3]; [13],104% (inactive)
same,viability,[3]; [14],107% (inactive)
same,viability,[3]; [15],97.6% (active)
same,viability,[3]; [16],99.8% (active)
same,viability,[3]; [17],100% (inactive)
same,viability,[3]; [18],102% (inactive)
same,viability,[3]; [19],101% (inactive)
same,viability,[3]; [20],99.9% (active)
same,viability,[3]; [21],96.3% (active)
same,viability,[3]; [22],100% (inactive)
same,viability,[3]; [23],99.3% (active)
same,viability,[3]; [24],96.9% (active)
same,viability,[3]; [25],93.1% (active)
same,viability,[3]; [26],98.1% (active)
same,viability,[3]; [27],94.7% (active)
same,viability,[3]; [28],100% (inactive)
same,viability,[3]; [29],100% (inactive)
same,viability,[3]; [30],116% (inactive)
same,viability,[3]; [31],90.3% (active)
same,viability,[3]; [32],92.2% (active)
same,viability,[3]; [33],89.7% (active)
